The list is not random: actives were taken first. Their share in the collection is about 7.3%.
FLuc modulator: counter-screen for miR-21 project: firefly luciferase inhibitors or activators | P08659 | purified FLuc, Km substrates, luminescence inhibition | Potency, µM (highest dose often 57.5 µM), for inactives: at the highest dose activity change, negative = inhibition, usual class: inhibitors | 360,000 compounds, 6.9% hits;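 further: plate controls were vehicle for no effect and reference inhibitor for full effect; nearly all actives have a fitted effect of over 55% in size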
Target sequence (P08659 whole entry, looked up): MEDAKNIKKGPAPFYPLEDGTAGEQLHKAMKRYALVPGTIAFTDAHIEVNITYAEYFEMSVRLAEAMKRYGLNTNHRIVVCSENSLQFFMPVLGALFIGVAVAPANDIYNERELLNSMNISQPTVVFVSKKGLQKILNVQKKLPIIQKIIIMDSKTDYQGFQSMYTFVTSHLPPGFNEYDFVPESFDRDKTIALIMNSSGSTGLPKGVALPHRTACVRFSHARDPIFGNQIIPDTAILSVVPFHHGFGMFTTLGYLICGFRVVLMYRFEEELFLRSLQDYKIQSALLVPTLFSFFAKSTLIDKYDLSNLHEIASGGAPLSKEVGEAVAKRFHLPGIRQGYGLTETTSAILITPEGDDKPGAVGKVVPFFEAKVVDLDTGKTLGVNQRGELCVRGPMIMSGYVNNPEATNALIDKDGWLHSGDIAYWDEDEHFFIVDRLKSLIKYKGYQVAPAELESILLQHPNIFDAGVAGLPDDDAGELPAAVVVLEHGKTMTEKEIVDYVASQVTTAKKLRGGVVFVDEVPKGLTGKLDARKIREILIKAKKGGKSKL
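Purified P. pyralis luciferase, 10 nM final, with Km-level 10 uM D-luciferin and 10 uM ATP in 50 mM Tris acetate pH 7.5, 10 mM Mg acetate, 0.01% Tween-20, 0.05% BSA; 6-point qHTS titration about 60 µM downward; luminescence read.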
p53 reactivator: restores transcriptional activity of mutant p53. H1299 p53-A138V BP100-luciferase reporter, luminescence, 24 h. Potency, µM (titrated, usually from 92.2 µM), for the others: at the highest dose activity change, positive = activation, hits mostly activators. 320,000 compounds, 0.063% hits; further: % of control where 0% means no effect; nearly all actives have a fitted effect of over 45% in size
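H1299 (p53-null), stable ts p53-A138V + BP100-Luc; 1000 cells/well, Opti-MEM/10% FBS; cpd 4 pt, 1:5; 24 h, 37 deg C, 5% CO2; detection reagent 10 min RT; luminescence.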
Rab9 promoter act: activators of Rab9 promoter; Huh7 Rab9 promoter-luciferase reporter, luminescence, 24 h; Potency, µM (highest dose often 9.22 µM), inactives show top-dose activation, negative = inhibition, actives largely listed as activators; 320,000 compounds, 2.8% hits; further: % of control where 0% means no effect; nearly all actives have a fitted effect of over 60% in size
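Using Huh7 cells stably transfected with Rab9 promoter–luciferase, compounds were incubated 24 h at 37 °C, 5% CO2; luciferase luminescence was read 10 min after reagent addition.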
SMN2 splice enh: enhancers of SMN2 splice variant expression; HEK293 SMN2-luciferase splicing reporter, luminescence, 30-36 h; Potency, µM (top dose mostly 46.1 µM), without a hit: top-dose activity change, positive = activation, actives largely listed as activators; 210,000 compounds, 2.8% hits; AID 1458; further: % of control where 0% means no effect; nearly all actives have a fitted effect of over 55% in size
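HEK293 cells carry an SMN2 minigene-luciferase reporter in which exon 7 inclusion puts luciferase in frame. Cells were seeded at 2000 cells/well, attached for 10-12 hours, then exposed to compounds for 30-36 hours at 37C before ONE-Glo luminescence.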
NPC1 prom act: activators of NPC1 promoter. 320,000 compounds, 2.4% hits. Huh7 NPC1 promoter luciferase reporter, 24 h. Potency, µM (titrated, usually from 9.22 µM), for the others: at the highest dose activation, hits mostly activators; further: % of control where 0% means no effect; nearly all actives have a fitted effect of over 60% in size
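Luminescence read-out of NPC1 promoter-driven luciferase in stably transfected Huh7 cells; compounds delivered in DMSO and left 24 h at 37C, 5% CO2, qHTS titration format.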
ELG1 genotoxic: induces genotoxicity in HEK293T cells with luciferase-tagged ELG1; HEK293T ELG1-luciferase reporter, luminescence, 16 h; Potency, µM (titrated, usually from 46 µM), without a hit: at the highest dose activity change, positive = activation, actives largely listed as activators; 330,000 compounds, 1.3% hits; AID 504466; further: % of control where 0% means no effect; nearly all actives have a fitted effect of over 60% in size
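Cells (2,000/well) expressing the ELG1-luciferase fusion are dosed by pin tool and kept 16 hr at 37 °C, 5% CO2. Signal comes from ONE-Glo luciferase reagent after 30 min at room temperature.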
An asterisk follows results filed as active; ? = inconclusive; . = no result given; ! = not confirmed by another sample; [ ] = dose if it differs, or a comment. The call rests on the fitted dose curve; in most records, active means well fitted curve in the direction sought with a large enough effect; inconclusive means small, poorly fitted or top-dose-only effect, or another doubt; inactive means no such curve, though single readings can be large; an effect the other way counts as inactive or inconclusive. Potency means the concentration at half of the fitted maximal effect.

SMILES | FLuc modulator | p53 reactivator | Rab9 promoter act | SMN2 splice enh | NPC1 prom act | ELG1 genotoxic
Cc1ccccc1OCC(=O)Nc1ccccc1-c1ccccc1 | 4.78µM* | ? | 0.891µM* | ? | 0.891µM* | ?
Cc1nc2ccccc2nc(=O)c1NNc1ccccc1 | ? | ? | ? | 11.2µM* | ? | 9.2µM*!
CC(C)n1cc(/C=N/Nc2ccc(C(=O)O)cc2)c2ccccc21 | 6.01µM* | ? | 5.6% | . | 12.2% | ?
CCOC(=O)c1ccc(NC(=O)c2nsc3ccccc23)cc1 | 2.39µM* | . | . | 5.62µM* | . | .
CSc1ccc(/C=C2\C(=N)N3N=C(CC(=O)N4CCOCC4)SC3=NC2=O)cc1 | ? | 4.8% | -0.4% | . | -1.4% | 5.2%
O=C(O)CSc1cc(C(=O)c2ccccc2O)cn2c(=O)c3c(-c4ccccc4)csc3nc12 | 15.1µM* | 3.1% | 1.2% | -2.0% | -3.6% | 0.3%
COc1ccc(-c2csc(NC3=NCCCCC3)n2)cc1 | 12µM* | ? | ? | -3.6%[1.84 µM] | ? | 25.4%
O=C(O)/C=C/C(=O)Nc1ccc2c(c1)C(=O)c1ccccc1C2=O | 16.9µM* | 17.5% | 12.9% | . | 4.8% | 8.8%
CCOc1ccccc1NC(=O)C(C)N(c1ccccc1)S(C)(=O)=O (configuration not stated) | 0.5% | . | . | -11.4% | . | .
Cc1cccc(C(=O)NC(=O)Nc2ccc(-c3cc(C(F)(F)F)nn3-c3ccccc3)cc2)c1 | 0.8% | . | . | . | . | .
Cc1nc(-n2nc(C)c(CCC(C)C)c2C)sc1C(=O)Nc1ccc(Cl)cc1 | -2.5% | . | . | . | . | .
O=C(Nc1nnc(N2CCCCCC2)s1)Nc1ccccc1C(F)(F)F | ? | . | . | 18.4% | . | .
O=C(c1c(Cl)cccc1Cl)N1CCN(c2ccccn2)CC1 | 7.4% | -7.5% | -6.8% | ? | -8.0% | -11.0%
CC(=O)c1ccc(NC(=O)Nc2cccc(Cl)c2)cc1 | 16.9µM* | ? | 1.26µM* | 11.2µM* | 1.41µM* | ?
CCN(CC)CCNC(=O)Nc1ccc2c(c1)N(Cc1ccccc1)C(=O)c1ccccc1S2 | -1.9% | . | . | -8.4% | . | .
COc1ccc(Cl)cc1NC(=O)Cn1c(=O)n2nc(-c3ccccc3)nc2c2ccccc21 | 0.0% | . | . | -10.8% | . | .
Cc1ccc([N+](=O)[O-])cc1S(=O)(=O)Nc1ccc(-c2ccc(N3CCOCC3)nn2)cc1 | ? | 8.2% | 1.7% | . | 2.7% | 2.8%
CC(C)c1ccc(-c2cc(C(=O)N3CCOCC3)c3cc(Br)ccc3n2)cc1 | 9.53µM* | 22.8% | 20.7% | . | 3.4% | -9.2%
CCc1cc(C(=O)NNC(=S)Nc2cc(C)ccc2C)cs1 | -12.4% | 19.5% | 1.8% | -25.8% | 10.0% | 0.7%
Cc1ccc2oc(-c3cccc(NC(=O)Cc4cccs4)c3)nc2c1 | -10.8% | 2.6% | 26.7% | 3.9% | 11.5% | 9.3%
Nc1ccc2nc(-c3cccnc3)[nH]c2c1 | ? | 9.4% | -1.0% | 3.2% | -2.2% | 5.4%
Cc1ccc2sc(N(Cc3cccnc3)C(=O)CCOc3ccccc3)nc2c1C | -0.5% | . | . | . | . | .
O=C1CSC(c2cn(-c3ccccc3)nc2-c2cccs2)N1CC1CCCO1 (configuration not stated) | -11.0% | -6.6% | -0.4% | -4.8% | -6.2% | -0.1%
Cc1ccc2nc(-c3ccccc3)cn2c1 | 0.12µM* | -9.8% | ? | 0.501µM* | 0.112µM* | ?
Cc1ccc(NC(=O)CNC(=O)c2ccco2)cc1Cl | -16.8% | 13.3% | 24.8% | . | 22.1% | 11.1%
SMILES | FLuc modulator | p53 reactivator | Rab9 promoter act | SMN2 splice enh | NPC1 prom act | ELG1 genotoxic
CCOC(=O)C1(Cc2cccc(OC)c2)CCN(Cc2cccnc2)CC1 | 5.36µM* | 4.4% | 14.2% | . | -1.9% | ?
O=c1oc2ccccc2c(Nc2cc3ccccc3cc2O)c1[N+](=O)[O-] | 12µM* | ? | ? | . | ? | 7.3%
CN1CCN(c2ccc(-c3cc(O)c4ncccc4c3)cc2)CC1 | 6.01µM* | . | ? | . | 11.8% | .
COc1ccc(-c2ncc3ccccn23)cc1 | ? | 15.8% | ? | ? | 5.1% | 11.0%
CN(C)S(=O)(=O)c1cccc(N=C2SCCN2Cc2ccccc2)c1 | -10.0% | 4.2% | -8.0% | . | -3.2% | -9.4%
O=C(/C=C/c1ccc2c(c1)OCO2)Nc1c(C(=O)O)[nH]c2ccccc12 | 7.57µM* | 10.7% | -1.5% | -0.7% | 8.3% | -1.8%
CCOC(=O)COc1ccccc1/C=N\NC(=O)c1cc2c(ccc3ccccc32)o1 | 23.9µM* | -7.1% | 0.1% | . | -4.1% | -0.6%

Screens deposited in PubChem BioAssay by National Center for Advancing Translational Sciences (NCATS).
